The results in this text go back to PubChem BioAssay.

Results filed as inconclusive are left out. Activity calls are given as the source filed them.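 How the source made its calls, unless noted: active means viability increase at or above a cutoff of the median across tested compounds plus 3 SD (cut at about 8.5% in these data, passing the limit was not always enough); inconclusive means some gains above the cutoff, reason not given; inactive means the rest.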

A short description of assay [1]: reducers of endogenous Her2 protein level, primary screen, SKBR3 breast tumor cells, AlphaScreen, ATP viability (AID 461;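 active means Her2 level under about 52% in both replicate screens, with viability over 70% of control, limit read from the data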;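 on Her2 level: lower value means less Her2 protein in the cells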;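 on viability: percent of carrier control wells set as 100% viability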). To be noted: 18-24 h, measured here: SKBR3 viability, ATP luminescence, at 10 µM.
The target in assay [2] is Receptor tyrosine-protein kinase erbB-2 (Homo sapiens) (UniProt P04626). The assay is described as above. Particulars: 18-24 h, at 10 µM, stronger effect = lower value.
A short description of assay [3]: SK-BR-3 cell growth inhibitors, pilot screen, 24 h, human (AID 572;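 active means viability at or below 10% of carrier control in both of two separate runs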;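 further: compound exposure lasted between 18 and 24 h rather than exactly 24 h; 100% = carrier-treated control wells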). To be noted: SK-BR-3 viability, CellTiter-Glo luminescence, at 10 µM, stronger effect = lower value.
Assay [4] is described as follows: HUVEC growth inhibition – cell-based, human, primary screen (AID 575;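 active means viability at or below 30% in both replicate assays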;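 further: 100% = median of untreated cell wells with 0.1% DMSO on each plate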). To be noted: HUVEC proliferation, CellTiter-Glo luminescence, 72 h; at 10 µM; stronger effect = lower value.
Assay [5] is described as follows: growth inhibitors of H69AR lung tumor, primary screen, human, duplicate replicates (AID 580;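 active means viability at or under a set limit in both replicates, limit being median viability minus 3 SD, cut at about 48% in these data, passing the limit was not always enough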;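 further: 100% = mean luminescence of untreated wells and 0% = no signal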). To be noted: H69AR lung tumor cells viability, ATP luminescence, 72 h; at 10 µM; stronger effect = lower value.
Assay [6] can be described thus: reversal of MRP1-mediated doxorubicin resistance, pilot screen, H69AR cells, doxorubicin co-treatment (AID 601;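 active means viability loss from added drug above about 55%, and viability with drug at most 40%, in both replicates, limit read from the data, passing the limit was not always enough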). To be noted: CellTiter-Glo, 72 h, at 10 µM; for differential viability (reversal): stronger effect = higher value.
Assay [7] in a line: 384-well plate pilot, post-Golgi transport modulator project, inhibition of yeast transport mutant growth (AID 636; in the data active means inhibition above about 31%). To be noted: absorbance 615 nm, about 18 h, stronger effect = higher value.
A short description of assay [8]: growth suppression of yeast trafficking mutant, preliminary HTS, modulators of trafficking downstream of Golgi apparatus project, 1536-format plate, OD 615 nm (AID 637; in the data active means inhibition above about 30%). To be noted: yeast transport mutant growth, absorbance 615 nm, 18 h; stronger effect = higher value.
Assay [9] can be described thus: OD615 S. cerevisiae growth inhibition, permissive medium, pilot counter-assay, permissive growth control for S. cerevisiae lifespan shortening project (AID 705;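 active means growth inhibition above 25% in both replicates, a cutoff set 3 SD above the mean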). To be noted: OD615, 24 h, at 10 µM, stronger effect = higher value.
Assay [10] can be described thus: Restrictive medium S. cerevisiae growth inhibition, OD615, pilot screen of yeast lifespan reduction project, restrictive growth control (AID 706;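 active means growth inhibition above a set limit, 3 SD over mean compound inhibition, in both replicates, cut at about 43% in these data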;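 further: modified DeaD lifespan yeast strain shifted to restrictive glucose medium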). Particulars: OD615, 48 h, at 10 µM, stronger effect = higher value.
Assay [11] in a line: viability gain of MRP-1-high H69AR cells under doxorubicin, pilot screen, MRP-1 activator project, CellTiter-Glo, duplicate (AID 807).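 Further: compound pretreatment 18-22 h then 72 h combined with doxorubicin; 0% = doxorubicin alone and 100% = vehicle without doxorubicin.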 To be noted: H69AR viability with doxorubicin, CellTiter-Glo luminescence; at 10 µM; stronger effect = higher value.
Assay [12] can be described thus: growth suppression of beta-catenin knockout HCT116, pilot screen, human colon tumor cells (AID 823;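 active means cell viability at or below a set limit in both duplicate runs, the limit being the all-compound median minus 4 SD, cut at about 23% in these data, passing the limit was not always enough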;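 further: 0% = wells killed by 20 µM Hyamine and 100% = untreated DMSO cell wells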). Particulars: CellTiter-Glo, 60 h, at 10 µM, stronger effect = lower value.
A short description of assay [13]: growth suppression of PTEN-deleted HCT116, pilot screen, cell-based, HCT116 clonal line, CellTiter-Glo (AID 824;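 active means viability at or below 27.92% in each of two runs, the all-compound median minus 4 SD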;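 further: 0% = 20 µM Hyamine control and 100% = vehicle cell control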). To be noted: 60 h, at 10 µM, stronger effect = lower value.
Assay [14] can be described thus: inhibitors of the yeast RAM network, pilot screen, dse1pr::URA3 reporter, 5-FOA selection (AID 869;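 active means inhibition over a set limit, the all-compound mean plus 3 SD, in both replicate runs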;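 further: 0% = DMSO wells with no growth and 100% = 10 µM 1-NA-PP1 with full growth; RAM network block rescues cells from 5-FOA so hits raise OD615 growth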). To be noted: S. cerevisiae dse1pr::URA3 5-FOA growth, OD615, 2 d; at 10 µM; stronger effect = higher value; strain carries analog-sensitive mutant Cbk1 kinase.
Assay [15] is described as follows: RAM signaling pathway blockade in yeast – S. cerevisiae, Pdr1DBD-CYC8 efflux-inhibited sensitized strain, primary screen (AID 1298;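 active means RAM network inhibition above 8.4% in each of two replicates, 3 SD over the compound average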;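 further: 0% = DMSO untreated cells without growth and 100% = 10 µM 1-NA-PP1 full growth; higher means more yeast growth rescued from 5-FOA killing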). Particulars: S. cerevisiae cbk1-as DSE1-URA3 strain, 5-FOA growth OD615, 2 d; at 50 µM; stronger effect = higher value.
[16] abbreviates: H69AR cells + 2 uM doxorubicin, measured here: viability with 2 uM doxorubicin, stronger effect = lower value.
The mark [17] stands for this setting: H69AR cells, compound alone cytotoxicity.

Chain of Receptor tyrosine-protein kinase erbB-2 (Homo sapiens) (P04626 whole entry, looked up): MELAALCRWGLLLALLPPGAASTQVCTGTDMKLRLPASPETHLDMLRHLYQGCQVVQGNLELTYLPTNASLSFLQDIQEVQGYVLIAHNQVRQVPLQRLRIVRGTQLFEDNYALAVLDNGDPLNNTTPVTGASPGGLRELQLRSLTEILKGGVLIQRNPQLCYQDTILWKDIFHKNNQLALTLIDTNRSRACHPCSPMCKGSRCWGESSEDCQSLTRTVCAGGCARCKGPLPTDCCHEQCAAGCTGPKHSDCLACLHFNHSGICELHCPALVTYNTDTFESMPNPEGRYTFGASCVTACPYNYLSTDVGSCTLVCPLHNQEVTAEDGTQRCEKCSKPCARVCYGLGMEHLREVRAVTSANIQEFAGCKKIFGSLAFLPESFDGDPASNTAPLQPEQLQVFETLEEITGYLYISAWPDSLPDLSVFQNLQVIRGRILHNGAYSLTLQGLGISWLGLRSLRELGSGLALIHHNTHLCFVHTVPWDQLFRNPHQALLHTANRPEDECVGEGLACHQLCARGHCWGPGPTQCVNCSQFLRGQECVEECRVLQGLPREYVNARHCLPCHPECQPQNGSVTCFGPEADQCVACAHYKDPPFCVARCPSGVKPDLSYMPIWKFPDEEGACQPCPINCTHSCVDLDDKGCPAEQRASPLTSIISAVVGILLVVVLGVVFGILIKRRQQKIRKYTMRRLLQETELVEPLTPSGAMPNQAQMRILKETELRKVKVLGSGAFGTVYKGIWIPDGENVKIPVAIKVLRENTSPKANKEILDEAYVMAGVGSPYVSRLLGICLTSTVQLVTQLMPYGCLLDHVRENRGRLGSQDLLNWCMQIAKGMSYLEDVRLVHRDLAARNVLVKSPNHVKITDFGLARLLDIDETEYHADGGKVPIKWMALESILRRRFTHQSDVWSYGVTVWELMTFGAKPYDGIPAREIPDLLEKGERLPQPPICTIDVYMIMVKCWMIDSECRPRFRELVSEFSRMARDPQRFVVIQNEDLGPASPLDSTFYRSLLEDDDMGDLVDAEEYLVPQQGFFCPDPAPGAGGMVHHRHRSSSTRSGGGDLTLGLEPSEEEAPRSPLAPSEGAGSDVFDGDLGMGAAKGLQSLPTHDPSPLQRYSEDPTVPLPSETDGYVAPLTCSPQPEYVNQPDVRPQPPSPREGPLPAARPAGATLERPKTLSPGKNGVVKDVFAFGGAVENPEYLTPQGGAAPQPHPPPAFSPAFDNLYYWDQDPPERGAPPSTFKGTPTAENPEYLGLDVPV

Consider `CCOc1cccc(-c2nnc3n2N=C(c2cc(OC)ccc2OC)CS3)c1`, for which the viability in assay [1] is 104%; in [3] it was 104% (inactive); in assay [4] it was 42.4% (inactive); in assay [5], 13.5% (active); in assay [6] (setting [16]), 74.2%; in assay [6] (setting [17]) it was 13.5%. Moreover, the viability in assay [12] is 19.4% (active); in assay [13] it was 21.2% (active). Besides, the Her2 level in assay [2] was 83.5% (inactive). Also, the differential viability (reversal) in [6] (H69AR cells + 2 uM doxorubicin) was -60.8% (inactive). For the same compound, the inhibition in assay [7] is -5.87% (inactive); in assay [8], 1.75% (inactive); in [14] it was 1.96% (inactive). In addition, the growth inhibition in assay [9] was 16.2% (inactive); in assay [10], 50.3% (active). In addition, the viability increase in [11] is -3.98% (inactive). In addition, in assay [15], the RAM network inhibition was 6.09% (inactive).

As for `Cc1ccc(S(=O)(=O)NCCSc2nnnn2-c2ccc(C(N)=O)cc2)cc1`, the viability in assay [1] was 116%; in [3], 116% (inactive); in [4], 126% (inactive); in [5] it was 101% (inactive); in assay [6] (setting [16]), 103%; in assay [6] (setting [17]), 101%. In addition, the viability was 92.1% (inactive) in [12] and 89.8% (inactive) in [13]. For the same compound, in assay [2], the Her2 level was 101% (inactive). Besides, the differential viability (reversal) in assay [6] (H69AR cells + 2 uM doxorubicin) is -1.94% (inactive). For the same compound, the values for the inhibition in [7], in [8] and in [14] were 0.53% (inactive), -2.17% (inactive) and -0.71% (inactive), respectively. Besides, the growth inhibition was -3.29% (inactive) in assay [9] and -2.84% (inactive) in [10]. The viability increase in assay [11] was -1.69% (inactive). Besides, the RAM network inhibition in [15] is 1.74% (inactive).

`COC(=O)CSC1=NS(=O)(=O)c2ccccc21`: the viability was 143% in assay [1]; 143% (inactive) in assay [3]; 60% (inactive) in assay [4]; 62.6% (inactive) in [5]; 89.3% in [6] (setting [16]); 62.6% in [6] (setting [17]). Also, the viability in [12] is 99.4% (inactive); in assay [13], 96.4% (inactive). The Her2 level in [2] is 92% (inactive). The differential viability (reversal) in [6] (H69AR cells + 2 uM doxorubicin) was -26.7% (inactive). For the same compound, the inhibition in assay [7] was -7.43% (inactive); in assay [8] it was -2.3% (inactive); in [14], -0.34% (inactive). For the same compound, the growth inhibition in assay [9] was 94.3% (active); in assay [10], 98.3% (active). Further, the viability increase in [11] is -0.32% (inactive). Further, the RAM network inhibition in assay [15] was -1.77% (inactive).

As to `C=CCn1c(SCc2cccc(C#N)c2)nnc1-c1ccccc1O`, the viability is 86.5% in assay [1]; 86.5% (inactive) in assay [3]; 85.9% (inactive) in assay [4]; 92.4% (inactive) in assay [5]; 91.8% in assay [6] (setting [16]); 92.4% in [6] (setting [17]). The viability in assay [12] is 96.2% (inactive); in assay [13], 88.4% (inactive). Moreover, in assay [2], the Her2 level was 102% (inactive). Also, the differential viability (reversal) in assay [6] (H69AR cells + 2 uM doxorubicin) was 0.595% (inactive). Moreover, the inhibition in assay [7] is -4.4% (inactive); in [8], -1.5% (inactive); in assay [14] it was 2.62% (inactive). Also, the growth inhibition in assay [9] was 4.16% (inactive); in assay [10], 3.15% (inactive). Besides, the viability increase in [11] was -4.01% (inactive). In addition, the RAM network inhibition in assay [15] is 8.45% (inactive).

Consider `Cc1ccc(N(C)C(=O)N2CCN(c3ccccn3)CC2)cc1`, for which the viability in [1] was 94.5%; in assay [3] it was 94.5% (inactive); in [4] it was 109% (inactive); in [5], 98.2% (inactive); in assay [6] (setting [16]) it was 90.7%; in assay [6] (setting [17]), 98.2%. Moreover, the viability in [12] was 97.6% (inactive); in [13] it was 97.1% (inactive). Moreover, in [2], the Her2 level was 112% (inactive). For the same compound, the differential viability (reversal) in assay [6] (H69AR cells + 2 uM doxorubicin) is 7.52% (inactive). Moreover, the inhibition was 2.27% (inactive) in assay [7], -0.5% (inactive) in assay [8] and 1.14% (inactive) in [14]. Besides, the growth inhibition in assay [9] was 0.955% (inactive); in [10], 5.44% (inactive). Moreover, the viability increase in assay [11] was -1.03% (inactive). Moreover, in assay [15], the RAM network inhibition is -0.55% (inactive).

Take `Cc1ccc(-n2c3c(cc(C(=O)NCCCN4CCOCC4)c2=O)C(=O)CC(C)(C)C3)cc1`: the viability in assay [1] is 109%; in [3], 109% (inactive); in assay [4], 87% (inactive); in [5], 85% (inactive); in [6] (setting [16]), 97.9%; in assay [6] (setting [17]), 85%. Further, the viability in assay [12] was 101% (inactive); in [13], 104% (inactive). In addition, the Her2 level in assay [2] is 110% (inactive). In assay [6] (H69AR cells + 2 uM doxorubicin), the differential viability (reversal) is -13% (inactive). Moreover, the inhibition in [7] was 0.53% (inactive); in [8], -3.67% (inactive); in assay [14], -0.26% (inactive). Further, the growth inhibition in [9] is -4.99% (inactive); in [10], -4.07% (inactive). Moreover, the viability increase in assay [11] is -1.54% (inactive). Besides, the RAM network inhibition in [15] is 3.35% (inactive).

As to `O=C(Nc1c(C(=O)NCc2ccco2)cnn1-c1ccccc1)c1ccc(F)cc1`, the viability in [1] is 95.5%; in assay [3] it was 95.5% (inactive); in assay [4] it was 91.9% (inactive); in assay [5], 96.9% (inactive); in assay [6] (setting [16]) it was 92.6%; in [6] (setting [17]), 96.9%. Besides, the values for the viability in assay [12] and in assay [13] were 101% (inactive) and 96.8% (inactive), respectively. In assay [2], the Her2 level was 116% (inactive). For the same compound, the differential viability (reversal) in assay [6] (H69AR cells + 2 uM doxorubicin) is 4.25% (inactive). Moreover, the inhibition in [7] is -0.26% (inactive); in assay [8], -6% (inactive); in assay [14] it was -0.12% (inactive). Also, the growth inhibition in [9] is -0.04% (inactive); in assay [10], 13.1% (inactive). For the same compound, the viability increase in assay [11] was -5.34% (inactive). Besides, the RAM network inhibition in assay [15] was 0.53% (inactive).

Take `Brc1ccccc1-c1nc(-c2ccccc2)no1`: the viability in assay [1] was 88%; in [3], 88% (inactive); in assay [4] it was 89.1% (inactive); in [5], 74.3% (inactive); in [6] (setting [16]) it was 83.3%; in [6] (setting [17]), 74.3%. Besides, the viability in [12] was 72% (inactive); in assay [13], 70.6% (inactive). The Her2 level in [2] is 84.5% (inactive). Besides, the differential viability (reversal) in assay [6] (H69AR cells + 2 uM doxorubicin) was -8.99% (inactive). In addition, the inhibition is -2.6% (inactive) in [7], -8% (inactive) in assay [8] and 0.565% (inactive) in [14]. Further, the growth inhibition is -7.54% (inactive) in assay [9] and 8.43% (inactive) in assay [10]. Also, in [11], the viability increase is -5.68% (inactive). In assay [15], the RAM network inhibition was 3.53% (inactive).

As for `CC(=O)C1=C(C)Nc2ncnn2C1c1cccc(OCc2ccccc2)c1` (stereo not drawn), the viability in assay [1] is 102%; in [3], 102% (inactive); in assay [4], 115% (inactive); in assay [5], 88.6% (inactive); in [6] (setting [16]), 94.2%; in [6] (setting [17]) it was 88.6%. Moreover, the viability in assay [12] was 92.4% (inactive); in assay [13], 93.5% (inactive). Also, the Her2 level in assay [2] is 104% (inactive). Further, in assay [6] (H69AR cells + 2 uM doxorubicin), the differential viability (reversal) was -5.64% (inactive). The inhibition in assay [7] is -4% (inactive); in [8] it was 1.5% (inactive); in [14], 1.94% (inactive). The growth inhibition in [9] was -3.25% (inactive); in assay [10], -0.16% (inactive). Also, the viability increase in [11] is -0.76% (inactive). The RAM network inhibition in [15] is 4.69% (inactive).
